Records with an inconclusive call do not appear. Activity calls are given as the source filed them. The call rests on the fitted dose curve; in most records, active means well fitted curve in the direction sought with a large enough effect in the repeat runs; inconclusive means weak or mixed curves; inactive means no such curve, though single readings can be large; an effect the other way counts as inactive or inconclusive.
Assays:
[1] = A CellTox Green Cytotoxicity Assay to monitor cytotoxicity in HepG2 cells - 8 hour (AID 1224890); further: nearly all actives have a fitted effect of over 45% in size
How it was run: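 Cells and non-lytic dye reagent are dispensed together (600 HepG2 cells/well) and incubated 5 h before DMSO compound transfer. Kinetic fluorescence is then recorded in the same wells during 40 h at 37 C.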

[2] = qHTS assay to identify small molecule antagonists of the estrogen receptor alpha (ER-alpha) signaling pathway using the BG1 cell line in the presence of 0.1 nM 17-beta-estradiol - cell viability counter screen (AID 1259241); further: nearly all actives have a fitted effect of over 40% in size
How it was run: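 VM7Luc4E2 cells (endogenous full-length ER-alpha, 4xERE-luciferase), cultured 5 days in charcoal-stripped serum, exposed to compounds with 0.1 nM 17beta-estradiol (final) for 22 hr at 37C. Viability read in same wells as live-cell protease fluorescence after 30 min.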

[3] = qHTS assay to identify small molecule antagonists of the androgen receptor (AR) signaling pathway using the MDA cell line in the presence of 0.5 nM R1881 - cell viability counter screen (AID 1259242); further: nearly all actives have a fitted effect of over 45% in size
How it was run: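 Steps: plate MDA-kb2 cells, rest 5 hr at 37C without CO2; pin in compounds in DMSO; add R1881 to 0.5 nM final; incubate 16 hr; add CellTiter-Fluor, 30 min; read fluorescence.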

[4] = molecular target: Estrogen receptor (Homo sapiens) (UniProt P03372); assay: qHTS assay to identify small molecule antagonists of the estrogen receptor alpha (ER-alpha) signaling pathway using the BG1 cell line in the presence of 0.1 nM 17-beta-estradiol (AID 1259244); further: nearly all actives have a fitted effect of over 50% in size; further: potency means the concentration at half of the fitted maximal effect
How it was run: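 Antagonist mode: compounds in DMSO are pinned onto VM7Luc4E2 reporter cells, 0.1 nM final 17beta-estradiol is added, and after 22 h at 37C luciferase luminescence is measured with ONE-Glo.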

[5] = qHTS assay to identify small molecule HDAC inhibitors (AID 1259364); further: potency means the concentration at half of the fitted maximal effect;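 further: wild-type HCT-116 cells with endogenous class I/II HDAC activity; nearly all actives have a fitted effect of over 45% in size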; on activity change, negative = inhibition: top concentration of the series differs between compounds
How it was run: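 Cells (HCT-116, wild type) are seeded at 1,500 per well, incubated overnight, treated with compound in DMSO for 2 hr, then developed with HDAC-Glo I/II reagent for 30 min at room temperature.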

[6] = qHTS assay to identify small molecule HDAC inhibitors - cell viability counter screen (AID 1259365); further: series mostly up to about 92 µM; nearly all actives have a fitted effect of over 50% in size
How it was run: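 Wild-type HCT-116 cells, 1,500/well, cultured overnight, then compound-treated 2 h at 37 C. Viability measured as ATP luminescence with CellTiter-Glo after 30 min at room temperature.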

[7] = qHTS assay to identify small molecule agonists of the sonic hedgehog signaling (Shh) pathway - cell viability counter screen (AID 1259366); further: nearly all actives have a fitted effect of over 50% in size
How it was run: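 NIH/3T3-derived Gli1-Luc reporter cells, 2,000 per well, received compound after 4 h and were treated about 23 h at 37C. Viability measured in the same wells by CellTiter-Fluor fluorescence after 1 h.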

[8] = qHTS assay to identify small molecule antagonists of the sonic hedgehog signaling (Shh) pathway - cell viability counter screen (AID 1259367); further: nearly all actives have a fitted effect of over 55% in size
How it was run: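 Tox21 library chemicals were tested on a Gli1-Luc NIH/3T3 clone (2,000 cells/well) stimulated by conditioned medium; viability was quantified as fluorescence from CellTiter-Fluor reagent added at 23 hr.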
On the % scale 0 is the no-effect control and ±100 the full control effect.

Sequence of Estrogen receptor (Homo sapiens) (P03372 whole entry, looked up): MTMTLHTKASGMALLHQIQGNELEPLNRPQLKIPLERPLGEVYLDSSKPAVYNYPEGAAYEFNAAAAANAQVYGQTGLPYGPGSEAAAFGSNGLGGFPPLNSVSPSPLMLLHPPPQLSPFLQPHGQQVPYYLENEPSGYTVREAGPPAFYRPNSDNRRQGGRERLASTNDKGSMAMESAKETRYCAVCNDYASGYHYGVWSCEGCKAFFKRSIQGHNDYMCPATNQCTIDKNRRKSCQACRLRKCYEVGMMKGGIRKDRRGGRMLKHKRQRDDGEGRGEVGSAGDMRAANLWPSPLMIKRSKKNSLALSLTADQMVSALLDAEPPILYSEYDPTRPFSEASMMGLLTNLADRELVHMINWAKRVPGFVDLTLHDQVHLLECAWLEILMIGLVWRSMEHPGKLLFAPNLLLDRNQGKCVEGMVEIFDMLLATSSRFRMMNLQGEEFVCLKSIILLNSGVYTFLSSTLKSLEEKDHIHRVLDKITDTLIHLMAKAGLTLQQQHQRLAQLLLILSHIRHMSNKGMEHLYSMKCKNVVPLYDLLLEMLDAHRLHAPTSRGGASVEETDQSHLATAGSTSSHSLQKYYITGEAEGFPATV

CCOC(=O)OCC
inactive: Potency [1] | Potency [2] | Potency [3] | Potency [4] | Potency [5] | Potency [6] | Potency [7] | Potency [8]

CCCCCCCCCCCC[N+](C)(C)CCCS(=O)(=O)[O-]
inactive: Potency [1] | Potency [2] | Potency [3] | Potency [4] | Potency [5] | Potency [6] | Potency [7] | Potency [8]

CCCCOC(=O)CCS
inactive: Potency [1] | Potency [2] | Potency [3] | Potency [5] | Potency [6] | Potency [7] | Potency [8]
active: Potency [4] 27.3 µM

Oc1cc(O)c(Cl)cc1Cl
inactive: Potency [1] | Potency [2] | Potency [3] | Potency [4] | Potency [5] | Potency [6] | Potency [7] | Potency [8]

CCC(=O)OC/C=C/c1ccccc1
inactive: Potency [1] | Potency [2] | Potency [3] | Potency [4] | Potency [5] | Potency [6] | Potency [7] | Potency [8]

CCOC(=N)CC(=O)OCC
inactive: Potency [1] | Potency [2] | Potency [3] | Potency [4] | Potency [5] | Potency [6] | Potency [7] | Potency [8]

COC(=O)CC(=O)C(C)(C)C
inactive: Potency [1] | Potency [2] | Potency [3] | Potency [4] | Potency [5] | Potency [7] | Potency [8]

O=S1OCCO1
inactive: Potency [1] | Potency [2] | Potency [3] | Potency [4] | Potency [5] | Potency [6] | Potency [7] | Potency [8]

CCCCCCCCCCCC[N+](C)(C)CC(=O)[O-]
inactive: Potency [1] | Potency [2] | Potency [3] | Potency [4] | Potency [5] | Potency [6] | Potency [7] | Potency [8]

CC(C)CCCCCCOC(=O)CCCCC(=O)OCCCCCCC(C)C
inactive: Potency [1] | Potency [2] | Potency [3] | Potency [4] | Potency [5] | Potency [6] | Potency [7]

CCN(Cc1cccc(S(=O)(=O)O)c1)c1ccc(C(=C2C=CC(=[N+](CC)Cc3cccc(S(=O)(=O)[O-])c3)C=C2)c2ccccc2)cc1
inactive: Potency [1] | Potency [2] | Potency [3] | Potency [4] | Potency [5] | Potency [6] | Potency [7] | Potency [8]

NC(=O)N(O)[C@@H]1COc2cc(OCc3ccccc3)ccc21
active: Potency [4] 43.3 µM | Potency [5] 1.72 µM
inactive: Potency [1] | Potency [2] | Potency [3] | Potency [6] | Potency [7]

CC(C)=CC=O
inactive: Potency [1] | Potency [2] | Potency [3] | Potency [4] | Potency [5] | Potency [6] | Potency [7] | Potency [8]

CCCCCCCCCCCCCCCCBr
inactive: cytotoxicity increase [1] -4.5% [at 15.8 µM] | activity change, negative = cytotoxicity [2] 1.42% [at 19 µM] | viability change, negative = cytotoxic [3] 2.08% [at 19 µM] | activity change, negative = inhibition [4] 3% [at 19 µM] | activity change, negative = inhibition [5] 4.52% [at 19 µM] | activity change, negative = cytotoxicity [6] 1.54% [at 19 µM] | viability change, negative = cytotoxic [7] -1.13% [at 19 µM] | viability change, negative = cytotoxic [8] -2.38% [at 19 µM]

O=Cc1c(Cl)cccc1Cl
inactive: Potency [1] | Potency [2] | Potency [3] | Potency [4] | Potency [5] | Potency [7] | Potency [8]

c1ccc(COCc2ccccc2)cc1
inactive: Potency [1] | Potency [2] | Potency [3] | Potency [4] | Potency [5] | Potency [6] | Potency [7] | Potency [8]

CC(C)c1nnc2ccc(-c3ocnc3-c3cc(F)ccc3F)cn12
active: Potency [4] 30.6 µM
inactive: Potency [1] | Potency [2] | Potency [3] | Potency [5] | Potency [6] | Potency [7] | Potency [8]

O=C(O)c1cccc(O)c1
inactive: Potency [1] | Potency [2] | Potency [3] | Potency [4] | Potency [5] | Potency [6] | Potency [7]

C[Si](NC1CCCCC1)(NC1CCCCC1)NC1CCCCC1
inactive: Potency [1] | Potency [2] | Potency [3] | Potency [4] | Potency [5] | Potency [6] | Potency [7] | Potency [8]

Cc1ccc(S(=O)(=O)NC2CCCCC2)cc1
inactive: Potency [1] | Potency [2] | Potency [3] | Potency [4] | Potency [5] | Potency [6] | Potency [7] | Potency [8]

COC(=O)c1cc(S(N)(=O)=O)ccc1OC
inactive: Potency [1] | Potency [2] | Potency [3] | Potency [4] | Potency [5] | Potency [7] | Potency [8]

Cc1nc2ccccc2s1
inactive: Potency [1] | Potency [2] | Potency [3] | Potency [4] | Potency [5] | Potency [6] | Potency [7] | Potency [8]

Cn1c(=O)c2c(ncn2CC(=O)O)n(C)c1=O
inactive: Potency [1] | Potency [2] | Potency [3] | Potency [4] | Potency [5] | Potency [6] | Potency [7] | Potency [8]

Cc1ccnc2ccccc12
inactive: Potency [1] | Potency [2] | Potency [3] | Potency [4] | Potency [5] | Potency [6] | Potency [7]

COCC(O)CO (centres undefined)
inactive: Potency [1] | Potency [2] | Potency [3] | Potency [4] | Potency [5] | Potency [6] | Potency [7] | Potency [8]

CCCc1c(OCCCOc2ccc(OCC(=O)O)cc2)ccc(C(C)=O)c1O
inactive: Potency [1] | Potency [2] | Potency [3] | Potency [4] | Potency [5] | Potency [6] | Potency [7] | Potency [8]

CNC(=S)NC
inactive: Potency [1] | Potency [2] | Potency [3] | Potency [4] | Potency [5] | Potency [6] | Potency [7] | Potency [8]

CCCOCCOCCO
inactive: Potency [1] | Potency [2] | Potency [3] | Potency [4] | Potency [5] | Potency [6] | Potency [7]

CC(=O)Nc1ccc(N)cc1
inactive: Potency [1] | Potency [2] | Potency [3] | Potency [4] | Potency [5] | Potency [6] | Potency [7] | Potency [8]

COC(OC)(C(=O)c1ccccc1)c1ccccc1
inactive: Potency [1] | Potency [2] | Potency [3] | Potency [4] | Potency [5] | Potency [6] | Potency [7] | Potency [8]

CC(N)CN (centres undefined)
inactive: Potency [1] | Potency [2] | Potency [3] | Potency [4] | Potency [5] | Potency [7] | Potency [8]

Oc1ccc(Nc2ccccc2)cc1
inactive: Potency [1] | Potency [2] | Potency [3] | Potency [4] | Potency [5] | Potency [6] | Potency [7] | Potency [8]

CCCCC(CC)C(=O)OCCOCCOCCOCCOC(=O)C(CC)CCCC (centres undefined)
inactive: Potency [1] | Potency [2] | Potency [3] | Potency [4] | Potency [5] | Potency [6] | Potency [7] | Potency [8]

O=C(/C=C/c1ccccc1)OCCCc1ccccc1
inactive: Potency [1] | Potency [2] | Potency [3] | Potency [4] | Potency [5] | Potency [7] | Potency [8]

CCCCC(=O)O[C@]1(C(=O)CO)[C@@H](C)C[C@H]2[C@@H]3CCC4=CC(=O)C=C[C@]4(C)[C@@]3(F)[C@@H](O)C[C@@]21C
inactive: Potency [1] | Potency [2] | Potency [3] | Potency [4] | Potency [6] | Potency [7] | Potency [8]
